# Records with an inconclusive call do not appear. Entries that show only a call come without a potency. Values without a mark were called inactive. Activity calls are given as the source filed them. Calls come from the whole dose curve; as a rule, active = well fitted cell-killing curve with a large enough effect; inconclusive = small, poorly fitted or top-dose-only effect, or effect the other way; inactive = flat fitted curve, though single readings scatter.
# Tests used:
# Assay in all cases: Primary qHTS to identify gynecologic anti-cancer compounds using libraries of approved drugs and bioactive compounds (AID 1345084); note: nearly all actives have a fitted effect of over 55% in size
# Conditions in all cases: Gynecologic cancer cell panel viability, ATPlite luminescence, 48 h; series mostly up to 57.5 µM
# [1] = test system: OV90
# Procedure, shortened: (§1)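 ATP-based viability (ATPlite), 1,000 cells/well, 16 h pre-incubation, 48 h compound at 37 C, 5% CO2, 15 min RT before read.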
# [2] = test system: PA-1
# Procedure, shortened: as §1
# [3] = test system: Tov-21-G
# Procedure, shortened: as §1
# [4] = test system: Tov112D
# Procedure, shortened: as §1
# [5] = test system: SKOV3
# Procedure, shortened: as §1
# Potency is the fitted concentration of half-maximal effect.
structure (smiles),measurement,setting,value
Cc1ccccc1NC(=O)Nc1ccc(CN2C(=O)N([C@@H](CC(C)C)C(=O)N[C@@H](CC(=O)O)c3ccccc3)C(=O)C2(C)C)cc1,Potency,[1],inactive
same,Potency,[2],inactive
same,Potency,[3],inactive
same,Potency,[4],inactive
CCC(C)C1NC(=O)C2C(C)CCN2C(=O)C(CC(O)CO)OC(=O)CCNC(=O)C(C)N(C)C(=O)C(C(C)C)N(C)C1=O (configuration not stated),Potency,[1],inactive
same,Potency,[2],inactive
same,Potency,[3],inactive
same,Potency,[4],inactive
COc1c(O[C@@H]2O[C@H](CO)[C@@H](O)[C@H](O)[C@H]2O)c(CCC(=O)O)cc2ccoc12,Potency,[1],inactive
same,Potency,[2],inactive
same,Potency,[3],inactive
same,Potency,[4],inactive
CC1=C2CC(C)(C)CC2C(O)C2=C(C1)C(=O)OC2O (configuration not stated),Potency,[1],inactive
same,Potency,[5],inactive
same,Potency,[3],inactive
same,Potency,[4],inactive
N#Cc1ccc(C2CCCc3cncn32)cc1 (configuration not stated),Potency,[1],inactive
same,Potency,[5],inactive
COC(=O)C1=CO[C@@H](O[C@@H]2O[C@H](CO)[C@@H](O)[C@H](O)[C@H]2O)[C@H]2[C@@H]1C=C[C@]21C=C([C@H](C)OC(=O)/C=C/c2ccc(O[C@@H]3O[C@H](CO)[C@@H](O)[C@H](O)[C@H]3O)cc2)C(=O)O1,Potency,[1],inactive
same,Potency,[5],inactive
same,Potency,[3],inactive
same,Potency,[4],inactive
CCC12CCCN3CCc4c(n(c5ccccc45)C(O)C1)C32 (configuration not stated),Potency,[1],inactive
same,Potency,[2],inactive
same,Potency,[3],inactive
same,Potency,[4],inactive
C[C@@H]1O[C@@H](O[C@H]2[C@H](O[C@H]3[C@H](O[C@H]4CC[C@@]5(C)C(CC[C@]6(C)C5CC=C5[C@@H]7CC(C)(C)CC(=O)[C@]7(C)CC[C@]56C)[C@@]4(C)CO)O[C@H](C(=O)O)[C@@H](O)[C@@H]3O)O[C@H](CO)[C@H](O)[C@@H]2O)[C@H](O)[C@H](O)[C@H]1O (some centres not stated),"activity change, negative = cytotoxicity",[1],-8.44% [at 11.6 µM]
same,"activity change, negative = cytotoxicity",[5],0.762% [at 11.6 µM]
same,"activity change, negative = cytotoxicity",[3],5.22% [at 11.6 µM]
same,"activity change, negative = cytotoxicity",[4],-2.67% [at 11.6 µM]
C=C1C2CCC3C(CCC4[C@@]3(C)CCC[C@@]4(C)C(=O)O)(C2)[C@@H]1OC(=O)/C(C)=C\C (some centres not stated),Potency,[1],inactive
same,Potency,[5],inactive
CC1C2=CC(=O)OC2(O)CC2C1C(OC(=O)c1ccccc1)C(OC(=O)c1ccccc1)C1(O)C2(C)CCC(O)C1(C)C(=O)O (configuration not stated),Potency,[1],inactive
same,Potency,[2],inactive
same,Potency,[3],inactive
same,Potency,[4],inactive
Cc1cc(Cn2cnc3c2CC(C(=O)O)N(C(=O)C(c2ccccc2)c2ccccc2)C3)ccc1N(C)C (configuration not stated),Potency,[1],inactive
same,Potency,[2],inactive
same,Potency,[3],inactive
same,Potency,[4],inactive
C[C@]1(O)CC[C@@H]2C(C(=O)O)=CO[C@@H](O[C@@H]3O[C@H](CO)[C@@H](O)[C@H](O)[C@H]3O)[C@@H]21,Potency,[1],inactive
same,Potency,[2],inactive
same,Potency,[3],inactive
same,Potency,[4],inactive
Cc1occc1C(=O)n1ccnc1,Potency,[1],inactive
same,Potency,[2],inactive
same,Potency,[3],inactive
same,Potency,[4],inactive
CNc1nc(C)nc(N[C@H]2CCC[C@@H](C(=O)NCc3ccc(C#N)cc3C(F)(F)F)C2)n1,Potency,[1],inactive
same,Potency,[5],inactive
same,Potency,[3],inactive
same,Potency,[4],inactive
C[C@@H]1C(=O)O[C@H](C)[C@H]1C[C@@H](O)[C@](C)(O)[C@H]1CC[C@@]2(O)C3=CC(=O)[C@@H]4C[C@@H](O)[C@@H](O)C[C@]4(C)C3CC[C@]12C (some centres not stated),Potency,[1],inactive
same,Potency,[5],inactive
same,Potency,[3],inactive
same,Potency,[4],inactive
CCC(C)/C=C(C)/C=C/C1=CC2=C(Cl)C(=O)C(C)(OC(C)=O)C(=O)C2=CN1C(CCCN=C(N)N)C(=O)O (configuration not stated),Potency,[1],inactive
same,Potency,[5],inactive
same,Potency,[3],inactive
same,Potency,[4],inactive
O=C(O)CCc1cc2ccoc2cc1O[C@@H]1O[C@H](CO)[C@@H](O)[C@H](O)[C@H]1O,Potency,[1],inactive
same,Potency,[5],inactive
same,Potency,[3],inactive
same,Potency,[4],inactive
CC(C)=CCC[C@](C)(O[C@@H]1O[C@H](CO[C@@H]2O[C@@H](CO)[C@H](O)[C@H]2O)[C@@H](O)[C@H](O)[C@H]1O)[C@H]1CC[C@]2(C)[C@@H]1[C@H](O)C[C@@H]1[C@@]3(C)CC[C@H](O[C@@H]4O[C@H](CO)[C@@H](O)[C@H](O)[C@H]4O[C@@H]4O[C@H](CO)[C@@H](O)[C@H](O)[C@H]4O)C(C)(C)[C@@H]3CC[C@]12C,Potency,[1],inactive
same,Potency,[5],inactive
same,Potency,[3],inactive
same,Potency,[4],inactive
C/C=C(\C)C(=O)OC1C(C)C2(O)C3C=C(C)C(=O)C3CC(CO)=CC2C2C(C)(C)C12OC(C)=O (configuration not stated),Potency,[1],inactive
same,Potency,[5],inactive
same,Potency,[3],inactive
same,Potency,[4],inactive
CCCCNc1nc(N)c2[nH]c(=O)n(Cc3ccc(OCCN(C)C)nc3)c2n1,Potency,[1],inactive
same,Potency,[2],inactive
same,Potency,[3],inactive
same,Potency,[4],inactive
C/C=C(\C)C(=O)OC[C@H]1O[C@H](O[C@H]2O[C@H](CO)[C@@H](O)[C@H](O)[C@H]2O[C@@H]2O[C@H](CO)[C@@H](O)[C@H](O)[C@H]2O)[C@H](O[C@@H]2O[C@H](CO)[C@@H](O)[C@H](O)[C@H]2O)[C@@H](O)[C@@H]1O,Potency,[1],inactive
same,Potency,[2],inactive
same,Potency,[3],inactive
same,Potency,[4],inactive
COc1c(-c2ccc(O)cc2)cc(OC)c2c1oc1cc(O)c(OC3OC(CO)C(O)C3O)cc12 (configuration not stated),Potency,[1],inactive
same,Potency,[2],inactive
same,Potency,[3],inactive
same,Potency,[4],inactive
CC1=C[C@H](O)[C@H]2C(C)(C)CCC[C@]2(C)[C@@]1(O)CO,Potency,[1],inactive
same,Potency,[2],inactive
same,Potency,[3],inactive
same,Potency,[4],inactive
COc1cc2nc(=NC(=O)c3cccnc3)n3c(c2cc1OC)NCC3,Potency,[1],inactive
same,Potency,[2],inactive
same,Potency,[3],inactive
same,Potency,[4],inactive
CC1CCC23COC(=O)C2=CC(O)CC3C1(C)CCc1ccoc1 (configuration not stated),Potency,[1],inactive
same,Potency,[2],inactive
same,Potency,[3],inactive
same,Potency,[4],inactive
CC(C)C1(O)NC(=O)C(CC2(O)c3ccccc3N3C(=O)C(C)(C)NC32)n2c1nc1ccccc1c2=O (configuration not stated),Potency,[1],inactive
same,Potency,[5],inactive
same,Potency,[3],inactive
same,Potency,[4],inactive
COc1cc(/C=C/C(=O)OCC2OC(OC3(CO)OC(CO)C(O)C3O)C(O)C(O)C2O)ccc1O (configuration not stated),Potency,[1],inactive
same,Potency,[2],inactive
same,Potency,[3],inactive
same,Potency,[4],inactive
NC[C@@H]1O[C@@H](O[C@@H]2[C@@H](O[C@@H]3O[C@H](CO)[C@@H](O)[C@H]3O)[C@H](O)[C@@H](N)C[C@H]2N)[C@@H](N)[C@H](O)[C@H]1O,"activity change, negative = cytotoxicity",[1],0.365% [at 11.6 µM]
same,"activity change, negative = cytotoxicity",[5],2.15% [at 11.6 µM]
same,"activity change, negative = cytotoxicity",[3],-2.07% [at 11.6 µM]
same,"activity change, negative = cytotoxicity",[4],-1.83% [at 11.6 µM]
NC(=O)C(O[C@@H]1O[C@H](CO[C@@H]2O[C@H](CO)[C@@H](O)[C@H](O)[C@H]2O)[C@@H](O)[C@H](O)[C@H]1O)c1ccccc1 (some centres not stated),Potency,[1],inactive
same,Potency,[2],inactive
same,Potency,[3],inactive
same,Potency,[4],inactive
COc1cc(O)c2c(c1)C1(OC2=O)C(C)=CC(=O)C1O (configuration not stated),Potency,[1],inactive
same,Potency,[2],inactive
same,Potency,[3],inactive
same,Potency,[4],inactive
C[C@@H]1O[C@@H](O[C@H]2[C@H](O)[C@@H](O)[C@H](OC(=O)[C@]34CCC(C)(C)C[C@H]3C3=CCC5[C@@]6(C)CC[C@H](O[C@@H]7O[C@H](C(=O)O)[C@@H](O)[C@H](O)[C@H]7O)C(C)(C)C6CC[C@@]5(C)[C@]3(C)CC4)O[C@@H]2CO)[C@H](O)[C@H](O)[C@H]1O (some centres not stated),"activity change, negative = cytotoxicity",[1],-2.03% [at 11.6 µM]
same,"activity change, negative = cytotoxicity",[2],-21.3% [at 11.6 µM]
same,"activity change, negative = cytotoxicity",[3],-3.13% [at 11.6 µM]
same,"activity change, negative = cytotoxicity",[4],-16.2% [at 11.6 µM]
Cc1ncc(NC(=O)c2ccc(CN3CCN(C)CC3)c(C(F)(F)F)c2)cc1Nc1nccc(-c2cccnc2)n1,Potency,[2],inactive
same,Potency,[5],inactive
same,Potency,[3],inactive
same,Potency,[4],inactive
C[C@@H]1C[C@@H](O)[C@@]23CO[C@]2(CO)C[C@@H](O)CC3[C@@]12CC(c1ccoc1)OC2=O (some centres not stated),Potency,[2],inactive
same,Potency,[3],inactive
same,Potency,[4],inactive
COc1cc(/C=C/CO[C@@H]2O[C@H](CO)[C@@H](O)[C@H](O)[C@H]2O)cc(OC)c1O[C@@H]1O[C@H](CO)[C@@H](O)[C@H](O)[C@H]1O,Potency,[1],inactive
same,Potency,[5],inactive
same,Potency,[3],inactive
same,Potency,[4],inactive
C=C1C(OC(C)=O)CCC2(C)CCC(C(C)(C)O)CC12 (configuration not stated),Potency,[2],inactive
same,Potency,[5],inactive
same,Potency,[3],inactive
same,Potency,[4],inactive
CC1(CO)CC(O)C2(C)CCC3(C)C(=CCC4C5(C=O)CCC(OC6OC(C(=O)O)C(O)C(O)C6OC6OC(C(=O)O)C(O)C(O)C6O)C(C)(C)C5CCC43C)C2C1 (configuration not stated),"activity change, negative = cytotoxicity",[1],0.842% [at 11.6 µM]
same,"activity change, negative = cytotoxicity",[3],10.3% [at 11.6 µM]
same,"activity change, negative = cytotoxicity",[4],20.1% [at 11.6 µM]
COc1ccc(-c2ccn(CC[C@](C)(C(=O)NO)S(C)(=O)=O)c(=O)c2)c(F)c1,Potency,[1],15.8 µM (active)
same,Potency,[3],25.1 µM (active)
Cn1nccc1-c1ccccc1Oc1ccc(S(=O)(=O)Nc2nccs2)cc1C#N,Potency,[2],inactive
same,Potency,[3],inactive
same,Potency,[4],inactive
CC1=C2CC3C(CCC3(C)O)C(C)(O)CC2OC1=O (configuration not stated),Potency,[5],inactive
same,Potency,[3],inactive
same,Potency,[4],inactive
Cc1nnc(-c2ccc3occ(-c4ccc(S(C)=O)cc4)c3c2)o1 (configuration not stated),Potency,[5],inactive
same,Potency,[3],inactive
same,Potency,[4],inactive
O=C(/C=C/C=C/c1ccc2c(c1)OCO2)N1CCCCC1,Potency,[4],inactive
COC(=O)C1=COC(OC2OC(CO)C(O)C(O)C2O)C2C(C)CC(=O)C12O (configuration not stated),Potency,[1],inactive
same,Potency,[5],inactive
same,Potency,[3],inactive
same,Potency,[4],inactive
Fc1ccccc1-c1nc2ccn(Cc3ccc(-c4ccc(C(F)(F)F)cc4C(F)(F)F)nn3)cc-2n1,Potency,[1],inactive
same,Potency,[3],inactive
same,Potency,[4],inactive
Cc1c(-c2ccc3c(c2)OCO3)oc2ccc(C(O)C(C)O)cc12 (configuration not stated),Potency,[2],inactive
same,Potency,[4],inactive
O=C(NC/C=C/CN1CCN(c2cccc(Cl)c2Cl)CC1)c1ccc(-c2ccccn2)cc1,Potency,[1],inactive
same,Potency,[3],inactive
same,Potency,[4],inactive
NC1(c2ccc(NC(=O)c3ccnc(-c4cc(C(=O)O)ccn4)c3)cc2)CC1,Potency,[1],inactive
same,Potency,[5],inactive
same,Potency,[3],inactive
same,Potency,[4],inactive
CC1CCC2C(C(=O)O)=CC3(O)CC(C)(C)CC123 (configuration not stated),Potency,[1],inactive
same,Potency,[5],inactive
same,Potency,[3],inactive
same,Potency,[4],inactive
CC(O)CCc1ccc(O[C@@H]2O[C@H](CO)[C@@H](O)[C@H](O)[C@H]2O)cc1 (some centres not stated),Potency,[2],inactive
same,Potency,[5],inactive
same,Potency,[3],inactive
same,Potency,[4],inactive
COc1c(C)c(OCC=C(C)C)cc2c1CNC2=O,Potency,[1],inactive
same,Potency,[5],inactive
same,Potency,[3],inactive
same,Potency,[4],inactive
CC(=O)O[C@@H](C[C@@H]1C=C(C)C(=O)O1)[C@H](C)[C@H]1CCC2[C@@]3(C)CC[C@H](O[C@@H]4O[C@H](CO)[C@@H](O)[C@H](O)[C@H]4O[C@@H]4O[C@@H](C)[C@H](O)[C@@H](O)[C@H]4O)C(C)(C)C3CC[C@@]2(C)[C@@]12COC(=O)C2 (some centres not stated),"activity change, negative = cytotoxicity",[1],15.4% [at 11.6 µM]
same,"activity change, negative = cytotoxicity",[5],14.4% [at 11.6 µM]
same,"activity change, negative = cytotoxicity",[3],2.35% [at 11.6 µM]
same,"activity change, negative = cytotoxicity",[4],13.8% [at 11.6 µM]

# From PubChem BioAssay (NCATS)
